This assay relates to VDR:RXRa (NR concentration 270 nM, RXRa partner concentration 90 nM). Description: PBM binding z-score (relative to random genomic background probes); higher = stronger binding; sequences stand for … in GC…GCGATTGACAGCGTAGAATGAAGG
The protocol: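 Protein-binding microarray (Agilent 4x180K custom design, double-stranded 60-nt probes: 5' GC cap, 34-nt variable region, 24-nt constant primer region; full probe sequence given). Purified or IVT nuclear receptor:RXRα heterodimers (3:1 NR:RXRα, mostly 270:90 nM) or homodimers were incubated for 1 h in PBS with 2% milk and no ligand, then detected with Alexa488 antibodies. Fluorescence from o1-orientation probes (~5 replicates averaged) was converted to z-scores against 500 random hg19 background probes. Variable regions are seed direct-repeat (DR0–DR5) sites, all their single-nucleotide variants and half-site ablations.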
Sequence TATTGTAGATCAATAGAGGTTAAGAAAGTGCGCT came in with a PBM binding z-score of 1.91.

As to GCTTACGGGTCAAAGGTGATAGCATGAATAGAAT, the PBM binding z-score was found to be 4.42.

TCATATAGGTAAACAGCTGAAAGTCCGTAAGTTA: the PBM binding z-score is 1.06. As for GCTAGGAGGACAAGGTCAGAGCTTTGTCCGTAGA, the PBM binding z-score turned out to be 1.4.

With CAAACTAGGTCTCGAAAGGTCAAAGTCGAATGAC, the PBM binding z-score was 4.71. The figure for CCTACTGGGCCCTCAGGTCATTGATATCAACGTT is 1.43; for ACTAGCAGGCCAAGTGTCACTCAAGATTAGTCCG it is -0.322.

For the sequence TAGCATAGGTCATTCAGGGGCCAGTATAGAAAGC, the PBM binding z-score came to 4.18.

TCATATAGGTAAACAGGTGAAAATCCGTAAGTTA: the PBM binding z-score was determined as 1.39. Consider TCATATAGGTAAATGCTAGGTTAAAGTCCGATCT, for which the PBM binding z-score was 1.33. The figure for ATCGAGAGGTCGTGAGGTGAGTATACAGAAAGGC is 3.3; for CGTCAGAGTTCAACTAAGGTAACGTAAAGCACGC it is 5.28. In turn, ATACCAAGCTGATCGTGAGGTCGTTGATACTAAC came in with a PBM binding z-score of 1.38. The figure for CCAGACAGGTGTGAAGGTAACTCAGCCTCGATTA is -0.322.

In the case of TCTTGTATATCAATAGAGGTTAAGAAAGTGCGCT, the PBM binding z-score is 2.14. Next, CCTCGGAGGACAGAAGGTCAGAGCAGTCCGCTTT: 1.82. The figure for GCTACTGGGGCATCAGCAGGTTACCATAACTTAA is 0.0562. The figure for ATATGTAGGTTACAGCCGGGTCATTCAGGCTATG is 4.1. For the sequence ATCTCTAGGTAACCAAGTTCAGTGACTGCCGAAC, the PBM binding z-score worked out at 4.15. The figure for CCGAGTAGGTTATGGGGGATTCAGGCAACGGTGA is 1.45. Next, CCTTACGGGTCACTCCAGGTTATAACATCGGAGT: 4.09; CCGTCTGGGGCAAAGGTTACCATACTCAGTACGA: 1.55; CCTAGTTGGTCAAGGGCACACACGCTATAGGTAC: 0.813. Next, CGTCCAAGGTCAATGCTAGGTGAGTGAAAGCATT: 3.69; TCGTGTAGGTTAGTCGGGGCATTCAGCCAACATA: 2.72; GCTCGGAGGACAAGGGCAGAGCTTTGTCCGTAGA: -0.692. In the case of TTAGCAAGGTGAGCTGAGGTCGTTGATCCAACTC, the PBM binding z-score stood at 4.01. The figure for CCTGCTAGGTCATGGTTAGCTAATCTACAGTATG is 1.39; for ATCGCTAGGTAAAGATAGTTCAGTGAATGCAAAT it is 0.0952. In the case of CCGACTGGGGCAGAAAGGCTACCATACCATCCGG, the PBM binding z-score was -0.639. The figure for ACTGTTAGTTGACTTAGGGCAACCGATACGACGC is 0.59; for GCGACTGGGGCAAAGCAGGATACCATAAGGTTGG it is -0.613. The figure for GATGCTAGGTCAGGTTGGTCAGCTAACGGGTACG is 0.88. Next, CGAACTAGGTCACGAAAGGTCAAAGTCGAATGAC: 6.89; TCGAGTAGGTTACCAATGGGTCATTCAGCTTTCT: 1.85; ACTAGCAGGCCAAGTTTGGGTCACCCAAACAAAG: 1.13. Sequence AGAACGAGGGCTCGCTGAGTTGATAGCAGAGTAG came in with a PBM binding z-score of -0.517.

Sequence CCTACTGGGGCATAAGGTTACCATAAGCCAGCCC registered a PBM binding z-score of 0.27. Sequence TGAATGAGGTTAAAGATCAGGGAGCGTGGCGTCG showed a PBM binding z-score of 1.74. The figure for CCTAGCAGGCCAGGGTCAATCAAGCATTTCGCTT is 2.86.
